The results in this text go back to PubChem BioAssay AID624330 (Southern Research Specialized Biocontainment Screening …, 2012).

In all, about 340,000 compounds went through this assay and about 2,100 (0.62%) were called active.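 Rule for the calls: active = first-screen hits whose inhibition reached a set limit at any dose in the follow-up dose series; inconclusive = inhibition above the set first-screen limit but never retested; inactive = the rest.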 Only a sample is shown. Potency and affinity values are given separately.

Chain of Rac GTPase-activating protein 1 (Homo sapiens) (Q9H0H5 whole entry, looked up): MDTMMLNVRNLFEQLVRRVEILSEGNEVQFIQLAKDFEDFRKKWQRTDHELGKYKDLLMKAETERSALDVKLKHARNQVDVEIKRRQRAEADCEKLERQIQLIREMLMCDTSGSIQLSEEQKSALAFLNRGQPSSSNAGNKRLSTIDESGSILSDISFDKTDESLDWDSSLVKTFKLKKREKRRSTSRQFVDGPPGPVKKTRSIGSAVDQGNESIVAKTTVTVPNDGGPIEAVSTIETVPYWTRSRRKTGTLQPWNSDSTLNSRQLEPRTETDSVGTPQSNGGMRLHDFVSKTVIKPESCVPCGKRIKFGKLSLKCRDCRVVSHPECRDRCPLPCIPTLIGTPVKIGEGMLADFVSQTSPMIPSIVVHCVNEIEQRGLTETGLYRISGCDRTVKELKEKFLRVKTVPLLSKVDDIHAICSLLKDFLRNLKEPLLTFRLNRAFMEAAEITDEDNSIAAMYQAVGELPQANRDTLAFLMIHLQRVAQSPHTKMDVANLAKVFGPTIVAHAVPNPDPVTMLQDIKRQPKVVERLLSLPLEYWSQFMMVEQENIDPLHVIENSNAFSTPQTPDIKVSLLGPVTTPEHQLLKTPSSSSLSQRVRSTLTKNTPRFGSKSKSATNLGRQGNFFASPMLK

The assay has as its target Rac GTPase-activating protein 1 (Homo sapiens) (UniProt Q9H0H5). Kind of assay: blockers of MgcRacGAP-driven Rac1 GTP hydrolysis – biochemical, ADP Hunter fluorescence, primary and confirmatory, confirmation (AID 624330).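 Note: fluorescence reports GDP produced by GAP-driven GTP hydrolysis.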 To be noted: MgcRacGAP-stimulated Rac1 GTP hydrolysis, at 30 µM, hits give high values, GST-tagged Rac1 F28L mutant substrate.
The term inhibition denotes the drop in the measured response relative to a control, in per cent. As for `CCn1c(CNC(=O)c2ccco2)nnc1SCC(=O)c1ccccc1`, the inhibition was 13.1% (inactive). As to `CCN(CC)S(=O)(=O)c1cccc(NC(=O)C(=O)c2c(-c3ccccc3)cc3ccccn23)c1`, the inhibition is 9% (inactive). To `O=C(/C=C/c1ccc(Cl)cc1)N1CCN(Cc2ccccc2)CC1` belongs 10.8% (inactive); to `CC(Oc1ccc(Br)cc1)C(=O)Nc1ccc(S(=O)(=O)Nc2nccs2)cc1` (configuration not stated), 3.41% (inactive); to `COc1ccc(/C=N/Nc2cc(=O)n(C)c(=O)n2C)cc1OC`, 1.57% (inactive). The value for `COc1cc(C=NCc2ccccc2)ccc1O` was 15.5% (inactive); that for `COc1ccc(NS(=O)(=O)c2cccc(C(=O)NN=Cc3ccc(OC)c(O)c3)c2)cc1` was 22.5% (inactive). To `COc1ccc(NS(=O)(=O)c2cccc(C(=O)N/N=C/c3ccc(O)cc3)c2)cc1` belongs 16.4% (inactive). Turning to `COc1ccc(/C=N/NC(=O)c2cc[n+]([O-])cc2)cc1OC`, the inhibition is 1.48% (inactive). To `COc1cc(/C=N/Nc2ccccc2)ccc1O` belongs 13% (inactive); to `Cn1c(N/N=C\c2cccc(O)c2)cc(=O)n(C)c1=O`, 11.6% (inactive). To `COc1ccc(/C=N/NC(=O)c2cc[n+]([O-])cc2)cc1` belongs 2.43% (inactive); to `Cc1ccc(C(=O)N2CCN(S(=O)(=O)c3ccc(C)c([N+](=O)[O-])c3)C2)cc1`, 6.42% (inactive); to `O=S(=O)(c1ccc(-c2csc(=Nc3ccccc3)n2CCCN2CCOCC2)cc1)N1CCOCC1`, 3.34% (inactive). The value for `CCCCCCCNC(=O)C1(CC2CC(c3ccc(Cl)cc3)=NO2)CCN(C(=O)Cc2ccc(F)cc2)CC1` (configuration not stated) was 4.28% (inactive); that for `Fc1ccc(CN2CCCN(Cc3nc(-c4ccc5c(c4)OCO5)no3)CC2)cc1` was 7.98% (inactive); that for `CCCC(=O)Nc1ccc(C(=O)COC(=O)C2CC2)cc1` was 6.42% (inactive). Consider `Cc1cc(C)c(C(=O)N2CCCC(CNC(=O)C3(c4ccc(Cl)cc4)CC3)C2)c(=O)[nH]1` (configuration not stated), for which the inhibition was 6.3% (inactive). To `CNC(=O)c1ccc(CN(C)C(=O)c2cccc(S(=O)(=O)N3CCc4ccccc4C3)c2)cc1` belongs 15.5% (inactive). The value for `COc1ccc2[nH]c(C(=O)N/N=C/c3ccc(OC)c(O)c3)cc2c1` was 26.2% (inactive). For the compound `COc1ccc(/C=N\NC(=O)c2cc(O)c(O)c(O)c2)cc1CN1CCN(c2ccc(F)cc2)CC1`, the inhibition is -36.7% (inactive). To `COc1cc(C(=O)N/N=C/c2ccc3c(c2)c2ccccc2n3C)ccc1O` belongs 22.2% (inactive); to `COc1ccc(/C=N/NC(=O)c2ccc(C)cc2)cc1CN1CCN(c2ccc(F)cc2)CC1`, 11.1% (inactive); to `COc1cc(/C=N/NC(=O)c2cc[n+]([O-])cc2)cc(OC)c1OC`, 7.29% (inactive). Consider `COc1ccc(/C=N/NC(=O)c2cc3cc(OC)c(OC)cc3[nH]2)cc1`, for which the inhibition is 10.7% (inactive). `O=C(N/N=C/c1ccc(F)cc1)c1cc[n+]([O-])cc1`: the inhibition was 2.39% (inactive).

As to `O=C(N/N=C/c1ccncc1)c1ccc(-n2cccc2)cc1`, the inhibition was -9.21% (inactive). To `Cc1onc(-c2c(Cl)cccc2Cl)c1C(=O)N(C)Cc1ccccc1` belongs 12.4% (inactive); to `CC(=O)N1CCN(c2ccc(NC(=O)c3ccco3)cc2Cl)CC1`, 8.65% (inactive); to `Cc1sc2nc(SCC(=O)N3CCN(CCO)CC3)n(-c3ccccc3)c(=O)c2c1C`, 6.94% (inactive). To `CCC(Oc1cc(Cl)ccc1Cl)C(=O)NN1C(=O)C2C3CCC(C3=C(C)C)C2C1=O` (configuration not stated) belongs 4.3% (inactive); to `CCCCCCN1C[C@H](n2cc(COC(=O)c3ccccc3)nn2)[C@@H](O)C[C@@H]1c1ccc(C)cc1`, 2.5% (inactive).

Regarding `O=C(Nc1ccc(Cl)cc1)N[C@@H]1c2c(ccc3ccccc23)OC[C@@H]1CO`, the inhibition is -2.15% (inactive). The value for `COC(=O)c1c(-c2ccccc2)csc1NC1=NS(=O)(=O)c2ccccc21` was -0.52% (inactive). The value for `COc1ccc(/C=N/NC(=O)C(=O)Nc2ccccn2)cc1OC` was 13.3% (inactive). To `COc1ccc(/C=N/NC(=O)c2ccc(CSc3nc(C)cc(C)n3)cc2)c(OC)c1OC` belongs 5.29% (inactive); to `C=CCOc1ccc(/C=N/NC(=O)C(=O)Nc2ccccn2)cc1OC`, -2.52% (inactive).

With `COc1cc(/C=N/NC(=O)c2cccc(NC(=O)c3ccccc3Cl)c2)ccc1O`, the inhibition is 28.3% (inactive). To `COc1ccccc1/C=N/NC(=O)c1cccc(NC(=O)c2ccccc2C)c1` belongs 6.03% (inactive).

Regarding `COc1ccc(OC)c(/C=N/NC(=O)c2[nH]nc3c2CCc2ccccc2-3)c1`, the inhibition is -0.52% (inactive). To `COc1ccc(/C=N/NC(=O)c2[nH]nc3c2CCc2ccccc2-3)cc1OC` belongs 11.3% (inactive); to `COc1cc(OC)c(OC)cc1/C=N/NC(=O)c1ccc(CSc2nc(C)cc(C)n2)cc1`, 8.78% (inactive); to `C[C@@H]1CN([C@@H](C)CO)C(=O)CCCn2cc(nn2)CO[C@H]1CN(C)S(=O)(=O)c1ccc(Oc2ccccc2)nc1`, 15.5% (inactive). For `C[C@@]12C(=O)Nc3cc(Cl)ccc3C(=O)N1[C@H]1c3cc(Br)ccc3OC[C@@H]1[C@@H]2c1ccccc1`, the inhibition was 11.9% (inactive). The value for `O=C(c1cc2nc(-c3ccc(F)cc3)cc(C(F)(F)F)n2n1)N1CCOCC1` was 10.3% (inactive); that for `CCN1C(=O)[C@H]2[C@H]3CN=C(SCc4ccc(C(=O)OC)cc4)N3[C@@](CC)(C(=O)OC)[C@H]2C1=O` was 6.61% (inactive). To `O=C(Nc1ccc2nc(-c3cccnc3)[nH]c2c1)c1ccccc1F` belongs 5.15% (inactive); to `O=C(O)C1CC(c2ccc(F)cc2)=NO1` (configuration not stated), 1.2% (inactive). With `CC(C)[C@H](NC(=O)OCc1ccccc1)C(=O)OCC(=O)NC1CCCCC1`, the inhibition is 10.6% (inactive). The value for `Cc1nonc1CN(C)C(=O)CC1C(=O)NCCN1Cc1ccccc1F` (configuration not stated) was 2.81% (inactive); that for `COc1cc(/C=N/Nc2ccc(C(=O)O)cc2)cc(OC)c1OC` was -9.42% (inactive). To `COc1ccc(/C=N/Nc2ccc(C(=O)O)cc2)cc1OC` belongs 12.8% (inactive); to `CCN(CC)c1ccc(/C=N/NC(=O)c2c[nH]c3ccccc23)cc1`, 30.9% (inactive); to `CCN(CC)c1ccc(/C=N\NC(=O)c2cccc3cc[nH]c23)cc1`, 21.1% (inactive).

`COc1cc(/C=C/C(=O)CC(=O)/C=C/c2ccc(O)c(OC)c2)ccc1O`: the inhibition was 27.8% (inactive). To `Cc1ccc(OCCn2cc(/C=N/NC(=O)c3ccncc3)c3ccccc32)cc1` belongs -10.1% (inactive). Turning to `CC(/C=C/c1ccc(O)cc1)=NNc1ccccc1`, the inhibition was 31.4% (inactive). Turning to `COc1ccc(OCCn2cc(/C=N/NC(=O)c3ccncc3)c3ccccc32)cc1`, the inhibition is 4.18% (inactive). To `CN(C(=O)c1cccc(NC(=O)Cc2ccc(NC(=O)C3CCCN(S(=O)(=O)c4cccc([N+](=O)[O-])c4)C3)cc2)c1)C1CCCCC1` (configuration not stated) belongs 3.08% (inactive). The value for `O=C(COc1ccc(Cl)cc1)NCc1nnc(SCC(=O)N2CCCc3ccccc32)o1` was 2.68% (inactive); that for `COc1ccc(-c2nnc(NC(=O)Cc3ccccc3)o2)cc1` was 7.81% (inactive); that for `COc1ccc(CN2CCOCCOCCOCC2)cc1` was 0.62% (inactive). For the compound `C=CCn1c(=O)c2ccccc2n2c(SCC(=O)NCCc3ccccc3)nnc12`, the inhibition is 6.1% (inactive). The value for `CC(C)n1nc(C(=O)NCCc2ccc(S(N)(=O)=O)cc2)c2ccccc2c1=O` was 0.38% (inactive). The value for `COc1ccc(CN2C(=O)c3ccccc3C2=O)cc1C(=O)OCC(=O)NC1CCCCC1` was 7.94% (inactive); that for `c1ccc2cc(CNCc3cccc4ccccc34)ccc2c1` was 13% (inactive). With `O=C(COC(=O)CN1CCSC1=O)Nc1ccc(F)cc1Cl`, the inhibition is 2.57% (inactive). The value for `O=C(NCC1COc2ccccc2O1)c1ccc(NC(=O)C2CCCO2)cc1` (configuration not stated) was 10.6% (inactive). The value for `Cc1nnc(NC(=O)CCn2c(=O)oc3ccccc32)s1` was 4.88% (inactive); that for `C=CCSc1ncccc1C(=O)NCCc1ccc(Cl)cc1` was 10.4% (inactive); that for `O=C(N/N=C/c1ccccc1O)C1(O)c2ccccc2-c2ccccc21` was 8.51% (inactive). Take `COc1ccc(/C=N/NC(=O)C2(O)c3ccccc3-c3ccccc32)cc1`: the inhibition is 6.06% (inactive). To `COc1ccccc1N(CC(=O)Nc1ccc(Cc2ccncc2)cc1)S(=O)(=O)c1ccccc1` belongs 0.87% (inactive); to `COc1ccc(C(=O)Nc2ccc3c(c2)n(C)c(=O)n3C)cc1OC`, 3.94% (inactive). Consider `O=S(=O)(Cc1ccccc1)N1CCN(C2Cc3ccccc3C2)CC1`, for which the inhibition is 9.97% (inactive). To `CCS(=O)(=O)N1CCN(C2Cc3ccccc3C2)CC1` belongs 13.9% (inactive); to `CC1CCC(N2CCN(S(=O)(=O)Cc3ccccc3)CC2)CC1` (configuration not stated), 7.86% (inactive). To `CCS(=O)(=O)N1CCN(C2CCC(C)CC2)CC1` (configuration not stated) belongs 17.9% (inactive). As for `Nc1cc2c(cc1Br)-c1ccccc1C2=NO`, the inhibition is 7.06% (inactive). The value for `COc1ccc(-c2nn(-c3ccccc3)cc2/C=N/Nc2ccc(Cl)c(C(=O)O)c2)cc1OC` was 13.5% (inactive). `N#Cc1c(-c2ccccc2)nc(N2CCN(Cc3ccccc3)CC2)[nH]c1=O`: the inhibition was 0.49% (inactive).

For `O=C(/C=C/c1cn(-c2ccccc2)nc1-c1cccnc1)NCCN1CCOCC1`, the inhibition was 11.7% (inactive).

On to `O=c1oc2cc(O)ccc2cc1-c1ccccc1`, for which the inhibition was 15.9% (inactive). Consider `O=C(O)c1cc2ccc(O)cc2oc1=O`, for which the inhibition is 4.89% (inactive). The value for `O=C(CCCc1nc2ccccc2s1)NC(c1ccccc1)c1ccccc1` was 6.29% (inactive).

As to `O=C(CN1N=C(c2ccccc2)CCC1=O)NCc1ccccc1`, the inhibition was 6.27% (inactive).

As to `COc1cc(CN(C)C(=O)C(=O)c2c[nH]c3ccccc23)ccc1O`, the inhibition is 8.17% (inactive).

`O=C(c1cc(-c2ccc(Cl)c(Cl)c2)on1)N1CCN(c2ccccc2)CC1`: the inhibition is 4.94% (inactive).

In the case of `COc1ccccc1NC(=O)c1cccs1`, the inhibition was 0.52% (inactive). To `COc1ccc(NC(=O)c2ccc(NC(=O)c3cccs3)cc2)cc1` belongs 2.51% (inactive). Consider `COc1cc(NC(=O)c2cccs2)c(OC)cc1NC(=O)c1cccs1`, for which the inhibition was 4.2% (inactive). To `COc1ccc(NC(=O)c2cccs2)cc1` belongs 8.32% (inactive).
